These results are taken from PubChem BioAssay.

Calls of active or inactive are those of the source.

The target of test [1] is Albumin (Bos taurus) (UniProt P02769). Put plainly: bovine serum albumin binders on microarray, profiling panel, artefact control for SMM control protein annotation, biochemical, small-molecule microarray, Alexa647 label, 635/667 nm fluorescence (AID 1118).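 Note: score merges 667 nm emission intensity and signal-to-noise per printed compound spot.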 As to conditions: BSA-A647 binding, fluorescence 635 nm, higher = more signal.
Chain of Albumin (Bos taurus) (P02769 whole entry, looked up): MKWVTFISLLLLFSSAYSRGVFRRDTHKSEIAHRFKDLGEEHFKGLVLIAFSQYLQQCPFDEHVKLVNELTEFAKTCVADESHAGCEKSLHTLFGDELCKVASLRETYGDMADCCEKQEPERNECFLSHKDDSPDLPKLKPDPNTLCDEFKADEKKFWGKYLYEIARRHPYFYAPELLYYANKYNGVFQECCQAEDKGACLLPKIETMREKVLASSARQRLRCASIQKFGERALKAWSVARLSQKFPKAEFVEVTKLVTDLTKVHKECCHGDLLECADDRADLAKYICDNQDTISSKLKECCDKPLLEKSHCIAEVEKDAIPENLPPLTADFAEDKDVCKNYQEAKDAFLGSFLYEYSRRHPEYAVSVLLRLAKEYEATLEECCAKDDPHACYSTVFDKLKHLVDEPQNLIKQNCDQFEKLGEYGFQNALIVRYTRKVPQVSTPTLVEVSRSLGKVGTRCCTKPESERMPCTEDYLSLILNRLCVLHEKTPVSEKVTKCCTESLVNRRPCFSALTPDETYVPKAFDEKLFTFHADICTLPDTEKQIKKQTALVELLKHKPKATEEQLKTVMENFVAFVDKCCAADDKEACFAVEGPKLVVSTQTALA
Test [2] in a line: small-molecule microarray binders of probe aXIP, primary screen, biochemical, NeuroSMM set, 635/667 nm fluorescence (AID 1119).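 Note: probe is the protein aXip251-270 applied at 1 µg/mL to compound-printed slides; binding of probe to printed compounds measured as 667 nm fluorescence plus signal to noise.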 As to conditions: higher = more signal, called active from +8 up or from −8 down.
Test [3] can be described thus: small-molecule binders of probe aNOTCH3, primary screen, biochemical, small-molecule microarray, 635/667 nm fluorescence (AID 1120).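 Note: probe is a biotin-tagged antibody raised against NOTCH3 rather than NOTCH3 protein; score merges spot fluorescence near 667 nm with spot signal to noise.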 As to conditions: higher = more signal.
Test [4] in a line: small-molecule binders of probe aNOTCH2, primary screen, biochemical, small-molecule microarray, 635/667 nm fluorescence (AID 1121).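 Note: score merges feature fluorescence read at 667 nm with its signal to noise.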 As to conditions: higher = more signal.
Test [5] has as its target Carbonic anhydrase 2 (Homo sapiens) (UniProt P00918). Put plainly: CAII small-molecule binders, profiling panel, biochemical, small-molecule microarray, Alexa647-labelled CAII (AID 1122). Conditions: CAII-A647 binding fluorescence, higher = more signal.
Test [6] can be described thus: COS7 lysate on small-molecule microarray, probe aHis, 635 nm (AID 1123).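 Note: z-score combines 667nm fluorescence intensity with signal-to-noise per printed compound spot.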 As to conditions: COS7 cell lysate, fluorescence, higher = more signal.
Test [7] in a line: compound binding in COS7 lysate, probe aLAP1, primary screen, cell lysate, small-molecule microarray (AID 1124).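 Note: lysate comes from COS7 cells expressing LAP1 and is applied at 0.3 µg/mL; score merges spot fluorescence near 667 nm with signal-to-noise over triplicate slides.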 Conditions: probe aLAP1, fluorescence, higher = more signal.
The subject of test [8] is Sam68 (KHDRBS1). The test can be described thus: Sam68 small-molecule binders, primary screen, biochemical, small-molecule microarray, 635 nm fluorescence (AID 1125).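 Note: score merges 667 nm channel intensity with signal to noise over triplicate slides.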 As to conditions: small-molecule microarray binding, higher = more signal.
Test [9] deals with Chordin-like protein 2 (CHRDL2). Put plainly: CHRDL2 small-molecule binders, primary screen, biochemical, small-molecule microarray, 635 nm fluorescence (AID 1126).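 Note: printed compound slides probed with Chrdl2 protein at 4 µg/mL for 1 h at 4 C; score merges 667 nm emission intensity with signal to noise over three replicate slides.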 Conditions: small-molecule microarray binding, fluorescence 635 nm; higher = more signal.
Test [10] addresses Concanavalin-A (Canavalia ensiformis) (UniProt P02866). The test can be described thus: ConA small-molecule binders, primary screen, artefact control for SMM control protein annotation, biochemical, small-molecule microarray, Alexa647 label, 635 nm (AID 1127).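 Note: z combines 667 nm emission intensity with signal-to-noise across three replicate slides.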 Conditions: ConA-A647 binding fluorescence, higher = more signal.
A short description of test [11]: anti-His antibody binders, primary screen, artefact control for SMM control protein annotation, biochemical, small-molecule microarray, 635 nm fluorescence (AID 1128).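 Note: score merges feature fluorescence with signal-to-noise for each printed compound spot.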 Conditions: anti-His Alexa647 antibody binding, higher = more signal.
The subject of test [12] is Human papillomavirus type 1a E7 protein (residues 1-88). The test can be described thus: HPV1a E7 small-molecule binders, primary screen, biochemical, small-molecule microarray, residues 1-88, 635 nm (AID 1129). Conditions: small-molecule microarray binding, fluorescence 635 nm; higher = more signal.
Test [13] addresses Focal adhesion kinase 1 (Homo sapiens) (UniProt Q05397). Put plainly: small-molecule microarray binders of FAK, primary screen, biochemical, 635/667 nm fluorescence, BSA, DTT (AID 1130).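 Note: composite of spot emission at 667 nm and signal to noise over triplicate slides.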 Conditions: PTK2 binding, 635 nm fluorescence, higher = more signal.
Test [14] has as its system Fibrinogen (Alexa647-labelled). Put plainly: fibrinogen binders on compound microarrays, profiling panel, artefact control for SMM control-protein annotation, biochemical, small-molecule microarray, 635/667 nm fluorescence (AID 1131).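 Note: z-score merges 667 nm fluorescence with per-spot signal-to-noise over triplicate slides.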 As to conditions: fibrinogen-A647 binding fluorescence, higher = more signal.
Test [15] has as its target Follistatin (Homo sapiens) (UniProt P19883). The test can be described thus: follistatin binders on small-molecule microarrays, primary screen, biochemical, small-molecule microarray, 635/667 nm fluorescence (AID 1132). As to conditions: FST binding, 635 nm fluorescence, higher = more signal.
The target in test [16] is Fibroblast growth factor 2 (Homo sapiens) (UniProt P09038). Put plainly: FGF2 binders on small-molecule microarrays, primary screen, biochemical, small-molecule microarray, 635/667 nm fluorescence (AID 1133). Conditions: small-molecule microarray binding, FGF2, fluorescence 635/667; higher = more signal.
Chain of Fibroblast growth factor 2 (Homo sapiens) (P09038 whole entry, looked up): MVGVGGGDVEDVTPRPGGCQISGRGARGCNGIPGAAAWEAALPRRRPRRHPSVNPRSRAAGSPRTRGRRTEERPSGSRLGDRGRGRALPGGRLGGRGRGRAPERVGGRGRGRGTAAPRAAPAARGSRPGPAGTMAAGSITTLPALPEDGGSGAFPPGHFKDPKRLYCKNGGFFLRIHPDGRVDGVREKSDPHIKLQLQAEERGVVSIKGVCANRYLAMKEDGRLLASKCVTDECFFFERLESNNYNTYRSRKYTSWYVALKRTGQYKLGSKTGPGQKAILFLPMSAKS
The nature of test [17]: mitochondrial membrane potential change in A549 cells, profiling panel, cell-based, JC-1 fluorescence, basal, 24 h, 100 nL (AID 1138).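 Note: A549 lung adenocarcinoma cells under basal conditions with no added stimulus; test concentration not given here.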 Conditions: higher = more signal.
Test [18] has as its system Lefty1. Put plainly: Lefty1 binders on small-molecule microarrays, primary screen, biochemical, small-molecule microarray, 635/667 nm fluorescence (AID 1139). Conditions: small-molecule microarray binding, fluorescence 635/667; higher = more signal.
The test system of test [19] is wheat germ agglutinin (Triticum aestivum), Alexa647-labelled. The test can be described thus: wheat germ agglutinin binders on compound microarrays, profiling panel, artefact control for SMM control-protein annotation, biochemical, small-molecule microarray, 635/667 nm fluorescence (AID 1140).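 Note: score merges 667 nm feature emission with signal to noise over triplicate slides.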 Conditions: WGA-A647 binding, 635 nm fluorescence, higher = more signal.
For test [20], the target named is Luciferin 4-monooxygenase (Photinus pyralis) (UniProt P08659). Put plainly: firefly luciferase enzyme inhibitors, primary screen, biochemical, luminescence, purified enzyme, 2006 set (AID 1141).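 Note: cell-free assay with purified firefly luciferase at 100 ng per well in PBS; test concentration not given here.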 Conditions: SteadyGlo luminescence, 30 min, higher = more signal, called active from +8 up or from −8 down.
Chain of Luciferin 4-monooxygenase (Photinus pyralis) (P08659 whole entry, looked up): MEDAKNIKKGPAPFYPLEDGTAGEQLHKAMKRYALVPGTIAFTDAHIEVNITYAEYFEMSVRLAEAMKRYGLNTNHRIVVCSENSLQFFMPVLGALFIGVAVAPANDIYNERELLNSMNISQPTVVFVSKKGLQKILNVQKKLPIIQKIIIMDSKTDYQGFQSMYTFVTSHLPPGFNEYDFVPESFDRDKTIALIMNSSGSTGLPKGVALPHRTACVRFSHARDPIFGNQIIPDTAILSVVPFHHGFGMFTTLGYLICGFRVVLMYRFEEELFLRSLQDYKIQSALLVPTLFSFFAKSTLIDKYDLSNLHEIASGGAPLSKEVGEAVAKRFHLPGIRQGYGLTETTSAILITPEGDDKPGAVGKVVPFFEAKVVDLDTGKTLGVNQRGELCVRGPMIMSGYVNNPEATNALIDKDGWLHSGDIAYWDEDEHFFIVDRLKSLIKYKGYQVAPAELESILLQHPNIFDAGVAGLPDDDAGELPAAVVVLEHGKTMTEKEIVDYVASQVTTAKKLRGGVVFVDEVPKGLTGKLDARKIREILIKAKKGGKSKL

Chain of Concanavalin-A (Canavalia ensiformis) (P02866 whole entry, looked up): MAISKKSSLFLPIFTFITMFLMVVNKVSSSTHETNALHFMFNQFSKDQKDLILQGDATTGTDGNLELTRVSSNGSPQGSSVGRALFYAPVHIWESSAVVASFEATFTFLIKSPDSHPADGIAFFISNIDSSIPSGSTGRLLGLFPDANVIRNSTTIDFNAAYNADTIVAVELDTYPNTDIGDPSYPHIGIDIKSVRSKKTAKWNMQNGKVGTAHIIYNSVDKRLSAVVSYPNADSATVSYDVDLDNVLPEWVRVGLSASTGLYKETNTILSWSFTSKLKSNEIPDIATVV
Chain of Follistatin (Homo sapiens) (P19883 whole entry, looked up): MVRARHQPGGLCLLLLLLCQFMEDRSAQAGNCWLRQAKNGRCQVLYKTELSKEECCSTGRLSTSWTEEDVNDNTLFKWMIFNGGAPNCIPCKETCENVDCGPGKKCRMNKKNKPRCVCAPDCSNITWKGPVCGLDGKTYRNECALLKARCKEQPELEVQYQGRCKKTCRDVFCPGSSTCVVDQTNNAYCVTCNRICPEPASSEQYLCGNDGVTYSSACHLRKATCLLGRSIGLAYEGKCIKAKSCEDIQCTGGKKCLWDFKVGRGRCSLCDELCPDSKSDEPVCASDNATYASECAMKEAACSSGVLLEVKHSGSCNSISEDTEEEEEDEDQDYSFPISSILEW
Chain of Focal adhesion kinase 1 (Homo sapiens) (Q05397 whole entry, looked up): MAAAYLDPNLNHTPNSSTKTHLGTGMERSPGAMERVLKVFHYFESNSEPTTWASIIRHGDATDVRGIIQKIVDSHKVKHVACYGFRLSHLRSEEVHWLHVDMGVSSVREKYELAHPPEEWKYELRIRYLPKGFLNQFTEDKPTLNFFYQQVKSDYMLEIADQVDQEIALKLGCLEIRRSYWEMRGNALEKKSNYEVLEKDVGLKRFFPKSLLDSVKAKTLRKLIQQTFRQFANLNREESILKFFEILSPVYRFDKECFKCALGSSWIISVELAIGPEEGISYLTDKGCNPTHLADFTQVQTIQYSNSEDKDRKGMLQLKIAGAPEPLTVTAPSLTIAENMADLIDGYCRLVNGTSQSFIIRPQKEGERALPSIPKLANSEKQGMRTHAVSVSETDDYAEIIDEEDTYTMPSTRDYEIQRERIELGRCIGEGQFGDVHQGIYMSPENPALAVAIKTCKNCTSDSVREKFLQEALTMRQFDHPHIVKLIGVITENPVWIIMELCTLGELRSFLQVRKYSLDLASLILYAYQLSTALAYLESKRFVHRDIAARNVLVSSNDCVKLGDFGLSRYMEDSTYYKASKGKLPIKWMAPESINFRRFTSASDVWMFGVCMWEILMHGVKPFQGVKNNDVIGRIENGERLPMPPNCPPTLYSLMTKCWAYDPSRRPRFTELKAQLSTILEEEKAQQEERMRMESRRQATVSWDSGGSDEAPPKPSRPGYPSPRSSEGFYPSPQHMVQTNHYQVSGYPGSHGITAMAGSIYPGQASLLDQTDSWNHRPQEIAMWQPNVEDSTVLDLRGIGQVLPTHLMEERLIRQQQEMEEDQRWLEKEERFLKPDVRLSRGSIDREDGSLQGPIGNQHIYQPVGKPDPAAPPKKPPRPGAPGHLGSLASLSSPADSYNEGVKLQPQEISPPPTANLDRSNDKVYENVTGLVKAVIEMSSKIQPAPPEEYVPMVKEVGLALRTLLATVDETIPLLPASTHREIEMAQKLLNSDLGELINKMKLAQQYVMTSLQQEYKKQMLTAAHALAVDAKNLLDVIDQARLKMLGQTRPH

Take `CCOC(=O)C[C@H]1[C@H](OC(=O)c2ccc(C(=O)c3ccccc3)cc2)[C@@H](NC(=O)c2ccccc2)c2cc(OCCCO)ccc2N1C(=O)c1ccc2ccccc2n1`: the composite z-score in [1] was 0.783; in test [3], 0.0561; in test [4], -0.0187; in test [5], 0.418; in test [6] it was 1.53; in [7] it was 0.612. The composite z-score is 1.33 in [8]; -0.284 in [9]; 1.05 in test [10]; 1.03 in test [11]; 1.06 in [12]; 0.281 in test [13]. Further, the composite z-score in test [14] is 0.788; in test [15], -0.0746; in test [16], -0.268; in test [18], 0.536; in test [19], 0.324. The composite Z-score in test [2] is -0.386 (inactive). Further, the z-score is 0.586 in [17] and -0.417 (inactive) in [20].
As for `C=CC[C@@]1(C(=O)NCCN2CCOCC2)N=C(c2ccc(OCCCO)cc2)O[C@@H]1c1ccccc1N=[N+]=[N-]`, the composite z-score in [1] was 0.711; in test [3] it was -0.396; in test [4], -0.109; in test [5], 0.716; in test [6], 1.62; in test [7] it was 0.232. Moreover, the composite z-score is 0.176 in test [8]; 0.703 in [9]; -0.572 in [10]; 0.373 in test [11]; 0.126 in test [12]; 0.503 in test [13]. Also, the composite z-score in [14] came out at 0.161; in [15], 1.36; in [16], 0.399; in test [18] it was 0.113; in test [19], 1.18. In addition, in [2], the composite Z-score is 0.346 (inactive). The z-score was 0.404 in test [17] and -5.94 (inactive) in [20].
For `COC(=O)[C@@]1(Cc2ccc(OC)cc2)[C@H]2c3cc(C(=O)N(C)C)n(Cc4ccccn4)c3C[C@H]2CN1C(=O)c1ccccc1`, the composite z-score in test [1] is 0.972; in [3] it was 0.0674; in test [4] it was 0.293; in test [5], 0.89; in test [6], 3.14; in [7], 1.03. The composite z-score was -0.0453 in test [8]; -0.855 in test [9]; -0.0204 in [10]; 1.57 in test [11]; 0.451 in [12]; 1.44 in test [13]. Moreover, the composite z-score was 0.547 in test [14]; -0.363 in [15]; -0.567 in test [16]; -0.805 in [18]; 1.35 in test [19]. Further, the composite Z-score in test [2] was 0.655 (inactive). In addition, the z-score is 0.332 in [17] and 1.6 (inactive) in [20].
Regarding `CC(C)OC(=O)C=C1C[C@@H](c2ccccn2)O[C@@H](c2ccccn2)O1`, the composite z-score in [1] is -0.47; in [3], 0.0942; in [4] it was -0.12; in [5] it was 0.775; in [6], 0.407; in [7] it was 1.32. For the same molecule, the composite z-score in test [8] was 0.216; in [9], 1.49; in test [10], -0.333; in [11] it was 0.772; in test [12], -0.0007; in test [13], -0.19. Also, the composite z-score in test [14] is 0.0108; in test [15], 1.34; in [16] it was 0.935; in [18] it was 1.53; in test [19] it was 0.372. Further, in test [2], the composite Z-score is 0.92 (inactive). Moreover, the z-score in test [17] was 0.0752; in [20], 0.633 (inactive).
For the molecule `C=C[C@H](CO[Si](CC)(CC)CC)N(Cc1ccc(OC(C)=O)c(OC)c1)S(=O)(=O)c1ccc(Br)cc1`, the composite z-score in [1] was 0.848; in test [3], 0.295; in test [4], 0.0727; in test [5] it was 0.56; in test [6], 1.33; in [7], 0.897. Further, the composite z-score is 1.29 in test [8]; 1.31 in test [9]; 1.13 in test [10]; 2.48 in [11]; 1.08 in test [12]; 1.76 in [13]. Besides, the composite z-score in [14] was found to be 0.967; in [15], 1.28; in test [16], 0.913; in test [18], 0.237; in test [19], 0.713. In addition, in test [2], the composite Z-score is 0.646 (inactive). Also, the results for the z-score in test [17] and in test [20] were -0.202 and 0.0578 (inactive), respectively.
